In PubChem BioAssay (Tox21):
Results filed as inconclusive are left out. A call without a number means that no potency is given here. Values without a mark were called inactive. Calls of active or inactive are those of the source. The call rests on the fitted dose curve; in most records, active means well fitted activation curve with a large enough effect in the repeat runs; inconclusive means weak or mixed curves; inactive means flat fitted curve, though single readings scatter.

Test: A CellTox Green Cytotoxicity Assay to monitor cytotoxicity in HEK293 cells - 24 hour (AID 1224875); further: nearly all actives have a fitted effect of over 45% in size
Conditions: CellTox Green fluorescence; series mostly up to 76.8 µM
Text: National Center for Advancing Translational Sciences [NCATS]
NIH Chemical Genomics Center [NCGC]
U.S. Environmental Protection Agency [EPA]
National Institutes of Environmental Health Sciences [NIEHS]
National Toxicology Program [NTP]
Cell-based models are critical for drug discovery. Determining the natural cytotoxic effects resulting from test compounds is an essential research activity. A CellTox Green Cytotoxicity Assay to monitor cytotoxicity in real time of continues cell culture during 40 hours of the compound treatment was used to screen Tox21 10K library compounds in Hek293 cells. CellTox Green Cytotoxicity Assay is a nonlytic, homogeneous, biofluorescent method to measure cytotoxicity in cell culture after experimental manipulation. The assay system uses a proprietary asymmetric cyanine dye that is excluded from viable cells but preferentially stains the dead cell's DNA. […] Viable cells produce no appreciable increases in fluorescence. Therefore, the fluorescence signal produced by the binding interaction with dead cell DNA is proportional to cytotoxicity.
The mixture of Hek293 cell suspension and reagents were dispensed at 600cells/6 ul/well in 1536-well tissue culture treated black solid bottom plates using a Multidrop dispenser. After the assay plates were incubated at a 37 C/5% CO2 incubator for 5 hours, 23 nL of compounds dissolved in DMSO, positive and negative controls was transferred to the assay plate by a pintool work station. The plates were incubated at 37 C for 40 hours. The fluorescence intensity were measured at 0h, 8h, 16h, 24h, 32h and 40h time points using ViewLux plate reader during compound treatment.
Potency means the concentration at half of the fitted maximal effect.

| SMILES | Potency | activity change |
| --- | --- | --- |
| COC(Cc1ccccc1)OC | inactive |  |
| CCN(CCO)CCCC(C)Nc1ccnc2cc(Cl)ccc12 (stereo not given) |  | -1.16% [at 6.97 µM, active compounds read high] |
| NCc1ccccc1 | inactive |  |
| O=C(O)Cn1c(C(=O)Nc2nc(-c3ccccc3Cl)cs2)cc2ccccc21 | inactive |  |
| O=S1(=O)N=C(O)c2ccccc21 | inactive |  |
| NCCCN(CCO)CCO | inactive |  |
| N#Cc1cc2ccccc2c2ccccc12 | inactive |  |
| CC(=O)O[C@H]1C[C@@H]2CC[C@@H]3[C@H](CC[C@@]4(C)[C@H]3C[C@H]([N+]3(C)CCCCC3)[C@@H]4OC(C)=O)[C@@]2(C)C[C@@H]1N1CCCCC1 | inactive |  |
| COc1cc(C(C)(C)C)c(O)c(C(C)(C)C)c1 | 43.6 µM (active) |  |
| CCOc1nc2cccc(C(=O)O)c2n1Cc1ccc(-c2ccccc2-c2nn[nH]n2)cc1 | inactive |  |
| CC(=O)CC(=O)c1ccccc1 | inactive |  |
| O=S1(=O)c2cccc3cccc(c23)N1CCCN1CCN(c2ccc(F)cc2)CC1 | inactive |  |
| OCCC1CCCCN1 (stereo not given) | inactive |  |
| CCCCCOC(=O)c1ccc(O)cc1 | 49.6 µM (active) |  |
| O=S(=O)(O)c1ccc(O)c2ncccc12 | inactive |  |
| CCCC(=O)OCC | inactive |  |
| C=CCCCCCC | inactive |  |
| CN(c1nccc(=O)[nH]1)C1CCN(c2nc3ccccc3n2Cc2ccc(F)cc2)CC1 | inactive |  |
| O=c1c2ccccc2nnn1CCl | inactive |  |
| CCCCCCc1ccc(N)cc1 | inactive |  |

| SMILES | Potency | activity change |
| --- | --- | --- |
| CC(C)CCCCCCOC(=O)c1ccc(C(=O)OCCCCCCC(C)C)c(C(=O)OCCCCCCC(C)C)c1 | inactive |  |
| CCCCCCCCCCCCCCCC(=O)OC/C=C(C)/C=C/C=C(C)/C=C/C1=C(C)CCCC1(C)C | inactive |  |
| COc1ccc2[nH]c(S(=O)Cc3ncc(C)c(OC)c3C)nc2n1 (stereo not given) | inactive |  |
| Cc1ccc(C(C)c2ccc(C)c(C)c2)cc1C | inactive |  |
| O=C(O)c1cccc(N(Cc2cccnc2)c2ccc(OC(F)F)c(OC(F)F)c2)c1 | inactive |  |
| O=C(O)Cc1sc(-c2ccccc2)nc1-c1ccc(Cl)cc1 | inactive |  |
| O=CNc1ccccc1 | inactive |  |
| C=Cc1c(C)c2cc3[nH]c(cc4nc(cc5nc(cc1[nH]2)C(C)=C5CCC(=O)O)C(CCC(=O)O)=C4C)c(C)c3C=C | inactive |  |
| O=C(c1ccccc1)c1ccc2n1CCC2C(=O)O (stereo not given) | inactive |  |
| CNCC[C@@H](Oc1ccccc1C)c1ccccc1 | inactive |  |
| CC(=O)N(O)CCCCCNC(=O)CCC(=O)N(O)CCCCCNC(=O)CCC(=O)N(O)CCCCCN | inactive |  |
| CC(C(=O)O)c1ccc(C(=O)c2ccccc2)s1 (stereo not given) | inactive |  |
| CC1=CCC(C(C)C)C=C1 (stereo not given) | inactive |  |
| CCOC(=O)CC(C)C | inactive |  |
| N=C(N=C(N)N)N1CCOCC1 | inactive |  |
| CC(C)c1ccccc1C(C)C | inactive |  |
| CCCCOC(=O)c1ccccc1C(=O)OCC(CC)CCCC (stereo not given) | inactive |  |
| C#CCOC(=O)[C@@H](C)Oc1ccc(Oc2ncc(Cl)cc2F)cc1 | inactive |  |
| C=CC[N+]1([C@H]2C[C@H]3[C@@H]4CC[C@H]5C[C@H](OC(C)=O)[C@@H](N6CCCCC6)C[C@]5(C)[C@H]4CC[C@]3(C)[C@H]2OC(=O)CC)CCCCC1 | inactive |  |
| CCCCCCCCCCCCC(=O)O | inactive |  |
